# Bioassay records from PubChem BioAssay.
# The list is not random: actives were taken first. Their share in the collection is about 3.1%.
# Bead autofluor = counter-screen for toxin protease inhibitors: compound fluorescence; fluorescence intensity (concentration not given with the values); 360,000 tested, 3.1% active; compound autofluorescence counterscreen, microsphere flow cytometry; stronger effect = higher value; in the data active means fluorescence intensity above about 16000; inconclusive means no clear call, values can overlap the other calls
# Anthrax LF inh2 = Bacillus anthracis LF protease inhibitors, primary screen, biochemical, multiplex microsphere, MLPCN library; 360,000 tested, 0.12% active; multiplex microsphere protease cleavage assay; Lethal factor (Bacillus anthracis), P15917; inhibition, % at 10 µM
# Target sequence (P15917 whole entry, looked up): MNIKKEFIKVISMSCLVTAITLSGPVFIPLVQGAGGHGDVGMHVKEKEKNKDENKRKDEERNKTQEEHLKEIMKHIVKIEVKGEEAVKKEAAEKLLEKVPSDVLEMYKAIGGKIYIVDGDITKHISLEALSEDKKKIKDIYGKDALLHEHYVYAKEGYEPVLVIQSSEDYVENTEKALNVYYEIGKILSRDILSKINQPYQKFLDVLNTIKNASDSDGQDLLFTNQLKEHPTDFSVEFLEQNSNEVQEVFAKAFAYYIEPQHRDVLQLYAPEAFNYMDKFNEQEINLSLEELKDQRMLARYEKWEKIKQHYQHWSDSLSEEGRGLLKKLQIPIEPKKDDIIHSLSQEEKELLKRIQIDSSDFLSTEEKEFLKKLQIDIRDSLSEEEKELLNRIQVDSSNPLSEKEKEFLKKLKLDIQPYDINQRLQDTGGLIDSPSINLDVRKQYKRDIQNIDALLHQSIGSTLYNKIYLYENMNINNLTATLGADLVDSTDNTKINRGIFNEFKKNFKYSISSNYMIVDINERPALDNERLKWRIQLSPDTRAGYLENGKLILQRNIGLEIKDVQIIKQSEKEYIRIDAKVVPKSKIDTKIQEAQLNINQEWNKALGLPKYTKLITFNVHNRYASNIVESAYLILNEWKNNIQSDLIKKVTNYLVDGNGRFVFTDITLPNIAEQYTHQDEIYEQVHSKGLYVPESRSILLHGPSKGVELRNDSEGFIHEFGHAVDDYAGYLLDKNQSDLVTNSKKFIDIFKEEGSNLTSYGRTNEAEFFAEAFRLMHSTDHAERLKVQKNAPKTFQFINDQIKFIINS
# BoNT-F LC inh = BoNT/F light chain protease inhibitors, primary screen, biochemical, flow cytometry, MLPCN library. 360,000 tested, 0.22% active. inhibition, % at 10 µM. Botulinum neurotoxin type F light chain protease (Clostridium botulinum). Multiplex microsphere protease cleavage assay; in the data active means inhibition above about 35%, passing the limit was not always enough; inconclusive means no clear call, values can overlap the other calls
# BoNT-A LC inh2 = BoNT/A light chain protease inhibitors, primary screen, biochemical, flow cytometry, MLPCN library; AID 588499, 2011; 360,000 tested, 0.17% active; Botulinum neurotoxin type A light chain protease (Clostridium botulinum A str. ATCC 3502); multiplex microsphere protease substrate cleavage; inhibition, % at 10 µM
# SSB-PriA inh = inhibitors of Klebsiella pneumoniae PriA binding to SSB C-terminal tail, primary screen, biochemical, AlphaScreen; AlphaScreen SSBct-PriA binding, biotinylated peptide; inhibition, % at 33 µM; 430,000 tested, 0.6% active; AID 1272365, 2023; in the data active means inhibition mostly above about 37%, no sharp cut-off; inactive means mostly below about 20%
# A number is an active result; - = inactive; ? = inconclusive; . = not tested or not shown; ! = not active in a repeat. Unless noted, no stated cut-off is given here; in the data, active means inhibition above about 30%; inconclusive means no clear call, values can overlap the other calls; inactive means below that.
SMILES,Bead autofluor,Anthrax LF inh2,BoNT-F LC inh,BoNT-A LC inh2,SSB-PriA inh
O=C(COc1ccccc1)Nc1nnc(S(=O)(=O)N2CCCCCC2)s1,-,-,-,-,95
COCc1nnc(NC(=O)CCCCCN2C(=O)c3ccccc3C2=O)s1,-,-,-,-,-
Cc1ccc(S(=O)(=O)Nc2c(S(=O)(=O)c3ccccc3)c3nc4ccccc4nc3n2CCc2ccccc2)cc1,.,.,.,.,-
O=C(Nc1ccc(NS(=O)(=O)c2ccccc2)cc1)c1cccnc1,-,-,-,-,-
CCOC(=O)c1c(C)c(C(=O)Nc2ccc3c(c2)OCCO3)c(C)n1C,23007,-,-,?,-
COc1ccc(OC)c(NC(=O)CSc2nc3c(sc(=S)n3-c3ccccc3)c(=O)[nH]2)c1,.,.,.,.,-
O=C(c1cccc(C(F)(F)F)c1)N1CCC(O)(CS(=O)(=O)Cc2ccccc2)CC1,-,-,-,-,-
O=C(CSc1nnc(Cc2cccs2)n1Cc1ccco1)Nc1cccc(Cl)c1,22807,-,-,-,-
COC(=O)c1ccc2c(=O)n(CC(=O)NCc3ccc(F)cc3)c(=S)[nH]c2c1,.,.,.,.,-
CC1=C(C(=O)Nc2ccccc2)C(c2cccnc2)n2nc(-c3cccnc3)nc2N1 (stereo not given),22749,-,-,-,-
Cc1cccc(CSc2nc3c(c(=O)[nH]2)CCC3)c1,-,-,-,-,-
O=C(Nc1nc(CC(=O)N2CCN(c3cccc(Cl)c3)CC2)cs1)c1ccccc1,.,.,.,.,-
CCCCn1c(-c2csc(CC)c2)n[nH]c1=S,-,-,-,-,-
Cc1ccc(S(=O)(=O)N(C)c2ccc(C(=O)N(C)Cc3nc4ccccc4c(=O)[nH]3)cc2)cc1,-,-,-,-,-
CCOC(=O)CC(=O)CSc1ccc2nnc(-c3cccc(F)c3)n2n1,16650,-,-,?,-
O=C(Nc1ccc(-n2nnn(CC(=O)N3CCOCC3)c2=O)cc1)c1c[nH]c2ccccc12,.,.,.,.,-
CCCCNC(=O)c1c(C)cc(=O)oc1C,22316,-,-,-,-
O=C(Nc1ccccc1[N+](=O)[O-])C(=O)N1CCN(Cc2ccc3c(c2)OCO3)CC1,.,.,.,.,50
Clc1ccc(-c2csc3nnc(SCc4ccc5c(c4)OCO5)n23)cc1,.,.,.,.,-
Cc1n[nH]c(C)c1C(=O)CC1(O)C(=O)N(Cc2ccccc2)c2ccc(Br)cc21 (stereo not given),22972,-,-,-,-
Cn1cccc1Cc1nnc(SCC(=O)NCc2ccccc2)n1-c1ccc(F)cc1,-,-,-,-,-
Cc1cc(C)c(C)c(S(=O)(=O)NCC(=O)N2CCCC2)c1C,20412,-,-,-,-
Cn1c(SCC(=O)Nc2ccc3c(c2)OCO3)nnc1C(F)(F)F,-,-,-,-,-
CN(C)C=Nc1c(C(=O)NCc2ccccc2)nnn1Cc1ccccc1,.,.,.,.,-
COc1ccc(-n2nc(-c3ccccc3)c3cnc4c(F)cccc4c32)cc1,.,.,.,.,-
SMILES,Bead autofluor,Anthrax LF inh2,BoNT-F LC inh,BoNT-A LC inh2,SSB-PriA inh
CNS(=O)(=O)c1ccc(OC)c(-c2nnc3c4ccccc4c(C)nn23)c1,-,-,-,-,-
Cn1ncc(Cl)c1C(=O)N1CCc2ccccc21,-,-,-,-,-
COC(=O)c1[nH]c(C)c(C(O)=C2C(=O)C(=O)N(CCN(C)C)C2c2ccccc2OC)c1C (stereo not given),.,.,.,.,-
Cc1cc(C)n(-c2nc3ccccc3nc2N2CCN(S(=O)(=O)c3ccc(F)c(C)c3)CC2)n1,-,-,-,-,-
Cc1nn(Cc2ccccc2)c2c1C(c1cccnc1)C(C#N)=C(N)O2 (stereo not given),-,-,-,-,-
O=[N+]([O-])c1ccc(Cl)cc1Nc1ccccc1,.,.,.,.,-
CC(C)(C)NC(=O)CN1CCN(Cc2nc(-c3ccc(F)cc3)cs2)CC1,.,.,.,.,-
Cc1c(Br)c([N+](=O)[O-])nn1C(C)C(=O)NCc1cccnc1 (stereo not given),20382,-,-,-,-
CCOc1cccc2sc(N(CCN(CC)CC)C(=O)c3ccc(S(=O)(=O)N(C)Cc4ccccc4)cc3)nc12,.,.,.,.,-
C=CCN(c1ccc(C(=O)O)cc1)S(=O)(=O)c1ccc(/C=C/C(=O)O)cc1,.,.,.,.,-
N#Cc1nc(Cc2cccc3ccccc23)oc1NCc1ccc(F)cc1,-,-,-,-,44.9
O=C(CSC(=S)N1CCCCC1)Nc1nc(-c2ccccc2)c(-c2ccccc2)o1,21247,-,-,-,-
Cc1cccc(NC(=S)N(CCN(C)C)C(C)c2ccccn2)c1 (stereo not given),22805,-,-,-,-
CCCN1CCc2c(sc3nc(SCC)n(-c4ccc(OC)cc4)c(=O)c23)C1,-,-,-,40,-
COc1ccc2nc(C)cc(SCC(=O)N/N=C/c3cccc4ccccc34)c2c1,19063,-,-,-,.
O=C1N/C(=N\N=C\c2ccc3ncccc3c2)SC1Cc1ccc(SC(F)F)cc1 (stereo not given),20635,-,-,?,.
COc1ccc(NC(=O)N2CCCC(C(=O)NCCc3ccccc3)C2)cc1 (stereo not given),-,-,-,-,-
COc1cccc(-c2nc3ccc(O)cc3c(=O)o2)c1,23859,-,-,?,-
c1ccc(CNc2ccc(CNc3ncn[nH]3)cc2)cc1,22732,-,-,?,-
CC(C)CN(CC(C)C)S(=O)(=O)c1ccc(C(=O)Nc2ccc(F)cc2)cc1,.,.,.,.,-
Cc1cc(C(F)(F)F)nc(SCC(=O)c2ccc3c(c2)OCO3)n1,.,.,.,.,-
CCCCNc1c([N+](=O)[O-])cc(C(=O)O)cc1[N+](=O)[O-],-,-,-,-,-
O=c1cc(-c2ccccn2)[nH]c(-c2ccccn2)c1,.,.,.,.,96
CCN(CC)c1nc2ccccc2n2cnnc12,23917,-,-,-,-
O=C(c1cc2ccccn2n1)N1CCN(c2cccc(C(F)(F)F)c2)CC1,20114,-,-,-,-
SMILES,Bead autofluor,Anthrax LF inh2,BoNT-F LC inh,BoNT-A LC inh2,SSB-PriA inh
O=C(Nc1ccccc1C(=O)N1CCOCC1)C1CCCO1 (stereo not given),19285,-,-,-,-
CNC(=O)c1cc(S(=O)(=O)N(C)C)ccc1Cl,22686,-,-,-,-
O=C(CNS(=O)(=O)c1c(Cl)cccc1Cl)N1CCCC1,.,.,.,.,-
CCCc1cc(=O)[nH]c(SCc2ccccc2Cl)n1,20635,-,-,-,-
CCCc1nnsc1C(=O)Nc1nc2c(s1)C(=O)NCCC2,.,.,.,.,-
CCCn1nnnc1-c1ccc(Cl)cc1,19416,-,-,-,-
Cc1ccc(CSc2nc3c(c(=O)[nH]2)CCC3)cc1,20993,-,-,?,-
Cc1cc(N2CCOCC2)nc2ccc(NC(=O)CCC(=O)N3CCCCC3)cc12,23643,-,-,-,-
CN(C)CCCN(C(=O)c1cc(-c2cccs2)nc2ccccc12)c1nc2ccc(F)cc2s1,-,-,-,-,40.9
O=C(NCCC1=CCCCC1)c1c[nH]c(=O)n(Cc2ccccc2F)c1=O,.,.,.,.,-
O=C(c1ccc(C(=O)N2CCCc3ccccc32)s1)N1CCCc2ccccc21,-,-,-,-,-
CCOC(=O)c1c(NC(=S)Nc2ccccc2)sc2c1CCN(CC)C2,-,31,-,-,-
COc1ccc(/C=C2\SC(=S)N(Cc3cccnc3)C2=O)cc1C,-,-,-,38,-
CC(C)c1ccc(-c2noc(C3CCN(S(=O)(=O)c4cccs4)CC3)n2)cc1,.,.,.,.,-
CN(CC(=O)O/N=C(\N)c1ccccn1)S(=O)(=O)c1ccccc1,19036,-,-,-,-
O=[N+]([O-])c1cc(Cl)ccc1Nc1ccc(O)cc1,.,.,.,.,103
